From the supplement of paper PMC7595190
Values without a mark were called inactive.

Test system: MV4-11
Experiment: CellTox Green cytotoxicity fluorescence relative to DMSO vehicle (fold of vehicle RFU); higher = more cell death (loss of membrane integrity), active = 2 or more
Method: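 Paediatric AML cell lines (MV4-11, CMK, Kasumi-1; 4x10^4 cells/well, 96-well) treated with single compounds from the Selleckchem apoptosis library at 0.01, 0.1 and 1 µM. Cytotoxicity was read with CellTox Green (RFU, Ex 485/Em 520) at 24, 48 and 72 h and normalised to the 0.1% DMSO vehicle. Normalised RFU >= 2 was taken as a successful, cell-killing treatment.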

| Compound | CellTox Green cytotoxicity fluorescence (0.01 µM, 24 h) | CellTox Green cytotoxicity fluorescence (0.01 µM, 48 h) | CellTox Green cytotoxicity fluorescence (0.01 µM, 72 h) | CellTox Green cytotoxicity fluorescence (0.1 µM, 24 h) | CellTox Green cytotoxicity fluorescence (0.1 µM, 48 h) | CellTox Green cytotoxicity fluorescence (0.1 µM, 72 h) | CellTox Green cytotoxicity fluorescence (1 µM, 24 h) | CellTox Green cytotoxicity fluorescence (1 µM, 48 h) | CellTox Green cytotoxicity fluorescence (1 µM, 72 h) |
| --- | --- | --- | --- | --- | --- | --- | --- | --- | --- |
| CC(C)(C)C[C@@H]1N[C@@H](C(=O)N[C@H]2CC[C@H](O)CC2)[C@H](c2cccc(Cl)c2F)[C@]12C(=O)Nc1cc(Cl)ccc12 | 1.04 | 1.03 | 1.05 | 0.993 | 1.11 | 1.22 | 1.26 | 2.25 (active) | 2.49 (active) |
| CCOc1cc(C(C)(C)C)ccc1C1=N[C@@](C)(c2ccc(Cl)cc2)[C@@](C)(c2ccc(Cl)cc2)N1C(=O)N1CCN(CCCS(C)(=O)=O)CC1 | 0.993 | 1.01 | 1.01 | 1.03 | 1.07 | 1.13 | 1.07 | 1.63 | 2.02 (active) |
| Cn1cc(-c2ccc3c(c2)CCN3C(=O)Cc2cccc(C(F)(F)F)c2)c2c(N)ncnc21 | 0.987 | 0.984 | 0.979 | 0.986 | 0.981 | 0.977 | 1.05 | 1.34 | 1.77 |
| Nc1cccc2c1CN(C1CCC(=O)NC1=O)C2=O (stereo unspecified) [Lenalidomide] | 0.939 | 0.942 | 0.935 | 0.943 | 0.929 | 0.915 | 0.952 | 0.958 | 0.944 |
